# Unmarked numbers belong to inactive results. No rule for the calls is given here.
# System: Imidazoline I2
# Assay: off-target receptor, channel and CYP panel, profiling panel, selectivity assay for S1P3 agonist project, biochemical, Ricerca HitProfilingScreen, CYP450 (AID 540351)
# Settings: Ricerca receptor/enzyme binding panel plus CYP450, Central, at 30 µM, hits give high values
smiles,measurement,value
O=C(c1cc(C2CC2)on1)N(C1CCCCC1)C1CCCCC1,inhibition,23%

# Source: PubChem BioAssay AID540351 (The Scripps Research Institute Molecular Screening Center, 2011)
